What follows are compounds tested against Torsin-1A (Homo sapiens) (UniProt O14656) (assay: torsin A mutant lysate binding on microarrays – cell lysate, small-molecule microarray, COS7 lysate, 635/667 nm fluorescence, primary screen (AID 1150;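 further: score pools 667 nm emission and signal to noise measuring lysate protein binding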)). Conditions: COS7 hTOR1A mutant lysate, 635 nm fluorescence, higher = more signal.
Sequence of Torsin-1A (Homo sapiens) (O14656 whole entry, looked up): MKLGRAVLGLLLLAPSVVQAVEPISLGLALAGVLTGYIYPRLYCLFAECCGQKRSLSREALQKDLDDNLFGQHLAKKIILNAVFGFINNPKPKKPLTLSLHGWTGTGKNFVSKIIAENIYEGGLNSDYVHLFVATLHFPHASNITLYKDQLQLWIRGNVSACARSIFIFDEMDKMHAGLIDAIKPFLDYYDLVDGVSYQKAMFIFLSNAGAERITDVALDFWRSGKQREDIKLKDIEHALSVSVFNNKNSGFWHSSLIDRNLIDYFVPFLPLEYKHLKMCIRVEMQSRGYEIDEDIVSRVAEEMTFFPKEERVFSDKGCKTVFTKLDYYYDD

| SMILES | composite z-score |
| --- | --- |
| COCCCNC(=O)[C@@]1(c2ccc([N+](=O)[O-])cc2)CC(=O)N(C(C)C)[C@@H]1c1ccc(CO)cc1 | 1.05 |
| CN1C(=O)C2C=CC(C(O)c3ccc(I)cc3)N(Nc3ccccc3)C2C1=O (stereo unspecified) | 0.696 |
| CCOC(=O)C1=C[C@@H](c2ccccc2)N(S(=O)(=O)c2ccc(C)cc2)[C@H]1c1ccccc1 | 0.176 |
| CC1CC/C=C\[C@H]2OC34C=CCN(C(C)(C)C)C(=O)[C@H]3N(C(CO)C(C)C)C(=O)[C@@H]4C2C(=O)O1 (stereo partly specified) | 0.931 |
| COC(=O)[C@@]1(Cc2ccc(F)cc2)[C@H]2c3cc(C(=O)N4CCCC4)n(CC4CC4)c3C[C@H]2CN1C(=O)c1ccccc1 | 1.03 |

The compounds below were run on Sonic hedgehog protein (Shh) (assay: Sonic hedgehog microarray binding compounds – biochemical, small-molecule microarray, 635/667 nm fluorescence, primary screen (AID 1151;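 further: Shh protein binding to compounds spotted on small-molecule microarray slides; score combines spot fluorescence intensity with signal-to-noise across triplicate slides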)). Conditions: 635 nm fluorescence, higher = more signal.

| SMILES | composite z-score |
| --- | --- |
| COCCCNC(=O)[C@@H]1c2ccccc2C(=O)N(C2Cc3ccccc3C2)[C@H]1c1ccc(CO)cc1 | 0.457 |
| COc1ccc([Si](C)(C)[C@H]2[C@H](CCO)O[C@@]3(C(=O)N(Cc4ccccc4)c4ccc(N5CCOC5=O)cc43)[C@@H]2C)cc1 | 1.16 |
| C[C@@]12COC[C@]13C=C(Br)[C@H](C2)[C@@]1(CO1)C3=O | -0.3 |
| Nc1cc(Br)ccc1C(=O)O | 0.0009 |
| COC(=O)[C@@]1(Cc2ccccc2)[C@H]2c3cc(C(=O)N(C)C)n(CCn4cc([N+](=O)[O-])nc4C)c3C[C@H]2CN1C(=O)c1ccccc1 | 0.383 |
| C=C(/C(=C/C[C@@H](OC(C)=O)c1ccc(CO)o1)c1cc(C(=O)OC)ccc1OC)C(C)C | 1.07 |
| CC(C)C(=C=CC[C@H](O)c1cccc(OCCO)c1)CCO | 0.688 |
| C=CCN1C(=O)[C@]2(O[C@H](CCO)[C@@H]([Si](C)(C)c3ccc(OC)cc3)[C@@H]2C)c2cc(NC(=O)c3ccc(OC)cc3)ccc21 | 2.11 |
| CC(=O)NCCCC[C@@H]1NC(=O)[C@@H]2C[C@H](C(=O)NCCCCCCN)[C@H](c3cccc(OCCO)c3)N2C1=O | -0.601 |
| CN(C)CCCCNC(=O)[C@H]1C[C@H]2C(=O)N[C@@H](CCCC[N+](C)(C)C)C(=O)N2[C@H]1c1ccc(O)cc1 | 0.719 |
| CC(C)N1CC=CC23O[C@@H]4/C=C\CCCOC(=O)C4[C@H]2C(=O)N(CCCCCCO)[C@@H]3C1=O (stereo partly specified) | -0.0836 |
| O=C(CS)NCCCCCCNC(=O)[C@@H]1C[C@@H]2C(=O)NCC(=O)N2[C@@H]1c1ccc(O)cc1 | 0.236 |
| COc1ccc([Si](C)(C)[C@H]2[C@H](CCO)O[C@@]3(C(=O)N(Cc4ccccc4)c4ccc(N5C(=O)c6ccccc6Oc6ccccc65)cc43)[C@@H]2C)cc1 | 0.534 |
| NC(=O)[C@H]1[C@@H]2C(=O)O[C@@H](c3ccccc3)[C@@H](c3ccccc3)N2[C@@H](c2ccc(O)cc2)[C@]12C(=O)Nc1ccccc12 | -0.96 |
| [N-]=[N+]=NCc1ccccc1[C@@H]1OC(c2ccc(OCCCO)cc2)=N[C@]1(Cc1ccccc1)C(=O)NCCN1CCOCC1 | 0.0392 |
| O=C1C2C=CC(C(O)c3ccc4c(c3)OCO4)N(Nc3ccccc3)C2C(=O)N1c1ccccc1 (stereo unspecified) | 0.0743 |
| O=C(CS)NCCCCCNC(=O)[C@@H]1C[C@@H]2C(=O)N[C@@H](Cc3ccccc3)C(=O)N2[C@@H]1c1cccc(OCCO)c1 | 1.49 |
| NCCCCCNC(=O)[C@@H]1C[C@@H]2C(=O)N3CCC[C@H]3C(=O)N2[C@@H]1c1ccc(O)cc1 | 0.468 |
| COc1cc(NN2C(C(O)c3ccccc3)C=CC3C(=O)N(C)C(=O)C32)cc(OC)c1OC (stereo unspecified) | 0.36 |
| CC=CC(O)C1C=CC2C(=O)NC(=O)C2N1Nc1ccccn1 (stereo unspecified) | 0.77 |
| COCCOC(=O)N1C(=O)[C@@]2(c3ccccc31)[C@H](c1ccccc1OCCO)N1[C@H](c3ccccc3)[C@H](c3ccccc3)OC(=O)[C@H]1[C@@H]2C(N)=O | 1.48 |
| COc1cc(NN2C(C(O)c3ccc(I)cc3)C=CC3C(=O)N(c4ccccc4)C(=O)C32)cc(OC)c1OC (stereo unspecified) | 0.325 |
| [N-]=[N+]=NCc1ccccc1[C@@H]1OC(c2ccc(OCCCO)cc2)=N[C@]1(Cc1ccccc1N=[N+]=[N-])C(=O)NCCN1CCOCC1 | 0.387 |
| C=C(/C(=C/C[C@H](OC(=O)c1ccncc1)c1ccccc1OCCO)c1cnc2ccccc2c1)C(C)C | 2.01 |
| C=CCNC(=O)[C@@H]1[C@H]2C(=O)O[C@H](c3ccccc3)[C@H](c3ccccc3)N2[C@H](c2ccc(OCCO)cc2)[C@@]12C(=O)N(C(=O)OCCOC)c1ccc(C#CCCO)cc12 | 1.17 |
| C=C[C@H](C)[C@H](OC(=O)Nc1ccc(OC)cc1)c1ccc(OCCO)cc1 | 0.261 |

Reference: PubChem BioAssay
